# Test results published in the supplement of paper PMC11732987, “Enantioselective OTUD7B fragment discovery through chemoproteomics screening and high-throughput optimisation” (Communications Chemistry, 2025).
# A number with no mark means an inactive call.
# Assays:
# Test in all cases: log2 ratio of Biotin-Ahx-Ub-VS probe labelling (fragment/DMSO); higher = less target engagement (more negative = stronger competition), active = hit call of the paper (q ≤ 0.05, log2 ratio ≤ -1)
# Settings in all cases: compound concentration: 200 uM; treatment time: 3 h
# USP9X = USP9X (UniProt Q93008)
# Chain of USP9X (Q93008 whole entry, the tested form may be a part): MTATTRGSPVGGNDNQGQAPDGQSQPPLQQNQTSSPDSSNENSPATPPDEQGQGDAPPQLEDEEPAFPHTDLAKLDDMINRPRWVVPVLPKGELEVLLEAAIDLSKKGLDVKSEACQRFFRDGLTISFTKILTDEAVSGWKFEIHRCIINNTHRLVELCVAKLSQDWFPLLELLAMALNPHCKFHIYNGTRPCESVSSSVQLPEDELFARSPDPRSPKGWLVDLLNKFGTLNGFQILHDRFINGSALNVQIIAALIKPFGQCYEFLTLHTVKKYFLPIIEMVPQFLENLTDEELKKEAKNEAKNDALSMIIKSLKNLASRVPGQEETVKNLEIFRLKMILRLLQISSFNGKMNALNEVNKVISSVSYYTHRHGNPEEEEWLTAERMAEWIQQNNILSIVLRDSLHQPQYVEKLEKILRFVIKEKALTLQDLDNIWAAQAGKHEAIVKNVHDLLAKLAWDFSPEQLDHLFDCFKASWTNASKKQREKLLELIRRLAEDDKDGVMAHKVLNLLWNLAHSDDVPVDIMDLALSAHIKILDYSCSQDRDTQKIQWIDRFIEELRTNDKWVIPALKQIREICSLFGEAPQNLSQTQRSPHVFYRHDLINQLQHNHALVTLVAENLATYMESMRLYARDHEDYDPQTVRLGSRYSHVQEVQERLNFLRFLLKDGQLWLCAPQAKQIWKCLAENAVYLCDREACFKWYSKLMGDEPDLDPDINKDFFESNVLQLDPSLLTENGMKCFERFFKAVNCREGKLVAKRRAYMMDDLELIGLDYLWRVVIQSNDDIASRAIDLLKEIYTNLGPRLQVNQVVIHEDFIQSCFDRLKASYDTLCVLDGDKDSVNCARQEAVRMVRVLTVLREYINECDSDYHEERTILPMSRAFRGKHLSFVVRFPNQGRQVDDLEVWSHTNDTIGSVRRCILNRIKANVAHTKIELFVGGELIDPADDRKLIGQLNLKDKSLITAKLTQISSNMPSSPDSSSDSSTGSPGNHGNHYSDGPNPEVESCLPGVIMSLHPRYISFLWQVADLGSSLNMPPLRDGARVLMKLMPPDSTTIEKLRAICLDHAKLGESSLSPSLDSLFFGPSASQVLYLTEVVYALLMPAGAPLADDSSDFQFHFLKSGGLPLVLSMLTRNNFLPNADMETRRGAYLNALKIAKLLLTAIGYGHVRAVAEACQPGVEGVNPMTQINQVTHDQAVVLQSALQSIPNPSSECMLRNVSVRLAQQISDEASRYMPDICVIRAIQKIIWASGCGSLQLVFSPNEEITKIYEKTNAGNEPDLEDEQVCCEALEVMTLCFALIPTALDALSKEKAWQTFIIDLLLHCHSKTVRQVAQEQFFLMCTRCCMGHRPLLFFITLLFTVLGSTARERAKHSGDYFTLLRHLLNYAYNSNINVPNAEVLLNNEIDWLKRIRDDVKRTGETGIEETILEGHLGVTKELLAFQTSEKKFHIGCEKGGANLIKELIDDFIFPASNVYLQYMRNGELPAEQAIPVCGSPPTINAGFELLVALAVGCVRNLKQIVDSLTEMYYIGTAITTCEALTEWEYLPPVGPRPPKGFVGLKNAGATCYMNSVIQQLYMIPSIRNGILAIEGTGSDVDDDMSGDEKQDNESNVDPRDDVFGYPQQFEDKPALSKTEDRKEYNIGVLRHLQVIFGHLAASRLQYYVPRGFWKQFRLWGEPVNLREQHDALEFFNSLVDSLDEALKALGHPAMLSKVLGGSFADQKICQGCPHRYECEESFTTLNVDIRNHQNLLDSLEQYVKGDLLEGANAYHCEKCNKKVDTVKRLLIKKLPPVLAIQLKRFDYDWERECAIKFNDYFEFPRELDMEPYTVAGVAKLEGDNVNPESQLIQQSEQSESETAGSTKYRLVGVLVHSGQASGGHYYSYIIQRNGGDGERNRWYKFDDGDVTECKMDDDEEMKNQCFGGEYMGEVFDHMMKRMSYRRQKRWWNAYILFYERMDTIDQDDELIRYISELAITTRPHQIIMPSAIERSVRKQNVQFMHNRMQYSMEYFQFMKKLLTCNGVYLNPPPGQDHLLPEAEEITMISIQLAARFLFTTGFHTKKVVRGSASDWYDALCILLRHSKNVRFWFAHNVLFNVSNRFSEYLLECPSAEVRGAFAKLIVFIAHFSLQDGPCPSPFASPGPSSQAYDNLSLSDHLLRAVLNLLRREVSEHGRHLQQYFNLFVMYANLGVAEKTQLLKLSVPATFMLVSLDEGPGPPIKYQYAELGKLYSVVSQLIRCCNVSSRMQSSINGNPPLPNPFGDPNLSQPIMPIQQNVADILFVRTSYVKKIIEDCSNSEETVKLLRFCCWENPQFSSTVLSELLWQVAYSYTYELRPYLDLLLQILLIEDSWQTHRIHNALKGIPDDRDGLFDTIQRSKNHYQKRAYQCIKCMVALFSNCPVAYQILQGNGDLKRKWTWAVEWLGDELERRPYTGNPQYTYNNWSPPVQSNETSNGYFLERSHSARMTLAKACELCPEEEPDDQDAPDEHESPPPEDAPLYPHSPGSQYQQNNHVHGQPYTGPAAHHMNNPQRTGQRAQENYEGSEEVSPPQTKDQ
# In short: (§1)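 Using Biotin-Ahx-Ub-VS at 0.5 µM final for 1 h, DUBs were labelled in HEK293T lysate (495 µg per sample) that had first been treated in triplicate with fragment at 200 µM or vehicle for 3 h. NeutrAvidin enrichment, LysC and trypsin digestion and diaPASEF LC-MS/MS followed. Spectronaut label-free quantities were global-median-normalised. Values are average log2 fragment/vehicle ratios by unpaired t-test, using proteins with ≥2 unique peptides.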
# UniProt O00487 = target: UniProt O00487
# Chain of UniProt O00487 (O00487 whole entry): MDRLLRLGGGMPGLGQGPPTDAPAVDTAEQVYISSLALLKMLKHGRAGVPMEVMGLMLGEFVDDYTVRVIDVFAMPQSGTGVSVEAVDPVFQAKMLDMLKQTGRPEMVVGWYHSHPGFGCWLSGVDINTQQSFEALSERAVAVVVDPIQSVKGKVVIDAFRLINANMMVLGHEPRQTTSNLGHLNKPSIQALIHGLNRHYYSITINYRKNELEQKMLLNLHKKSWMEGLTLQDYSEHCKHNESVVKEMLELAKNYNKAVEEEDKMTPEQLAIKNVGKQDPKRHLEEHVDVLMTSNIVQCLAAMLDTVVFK
# In short: as §1
# UniProt O00507 = target: UniProt O00507
# In short: as §1
# UniProt P51784 = target: UniProt P51784
# Chain of UniProt P51784 (P51784 whole entry): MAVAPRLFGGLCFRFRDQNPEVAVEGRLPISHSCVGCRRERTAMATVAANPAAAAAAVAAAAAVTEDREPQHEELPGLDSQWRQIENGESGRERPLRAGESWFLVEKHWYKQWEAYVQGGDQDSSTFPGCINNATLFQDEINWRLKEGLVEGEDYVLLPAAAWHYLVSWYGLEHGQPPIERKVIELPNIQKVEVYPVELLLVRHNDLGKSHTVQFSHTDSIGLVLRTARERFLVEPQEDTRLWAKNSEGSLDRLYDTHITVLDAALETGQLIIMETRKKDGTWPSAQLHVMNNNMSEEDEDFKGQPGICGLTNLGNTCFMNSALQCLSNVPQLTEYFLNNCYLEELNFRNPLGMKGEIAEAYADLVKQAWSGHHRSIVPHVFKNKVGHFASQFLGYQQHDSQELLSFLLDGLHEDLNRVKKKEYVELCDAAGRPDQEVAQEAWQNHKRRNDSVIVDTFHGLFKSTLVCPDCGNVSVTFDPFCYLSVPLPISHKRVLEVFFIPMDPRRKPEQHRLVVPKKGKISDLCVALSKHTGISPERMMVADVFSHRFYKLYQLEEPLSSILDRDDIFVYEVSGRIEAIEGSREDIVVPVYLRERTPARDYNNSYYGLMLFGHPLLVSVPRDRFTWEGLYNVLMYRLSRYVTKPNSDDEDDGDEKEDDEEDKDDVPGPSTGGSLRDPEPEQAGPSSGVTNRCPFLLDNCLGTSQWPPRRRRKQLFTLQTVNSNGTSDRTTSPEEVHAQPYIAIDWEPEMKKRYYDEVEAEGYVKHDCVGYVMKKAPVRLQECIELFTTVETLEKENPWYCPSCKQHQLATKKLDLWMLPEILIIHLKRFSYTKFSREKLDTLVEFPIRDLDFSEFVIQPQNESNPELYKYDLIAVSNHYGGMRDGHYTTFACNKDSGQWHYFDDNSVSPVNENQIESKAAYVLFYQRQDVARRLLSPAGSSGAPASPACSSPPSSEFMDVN
# In short: as §1
# UniProt Q5T2D3 = target: T1, UniProt Q5T2D3
# T1 sequence (whole entry): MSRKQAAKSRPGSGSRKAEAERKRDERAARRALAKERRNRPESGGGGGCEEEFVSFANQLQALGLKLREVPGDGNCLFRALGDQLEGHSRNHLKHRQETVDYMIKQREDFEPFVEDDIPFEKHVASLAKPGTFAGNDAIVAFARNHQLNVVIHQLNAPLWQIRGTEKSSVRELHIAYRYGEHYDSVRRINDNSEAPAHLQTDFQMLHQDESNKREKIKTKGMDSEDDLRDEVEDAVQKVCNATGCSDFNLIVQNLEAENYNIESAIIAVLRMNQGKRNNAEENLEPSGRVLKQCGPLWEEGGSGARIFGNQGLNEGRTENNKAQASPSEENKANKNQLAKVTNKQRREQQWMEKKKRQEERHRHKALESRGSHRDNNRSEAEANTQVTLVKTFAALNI
# In short: as §1
# UniProt Q8TE49 = target: T2, UniProt Q8TE49
# T2 sequence (whole entry): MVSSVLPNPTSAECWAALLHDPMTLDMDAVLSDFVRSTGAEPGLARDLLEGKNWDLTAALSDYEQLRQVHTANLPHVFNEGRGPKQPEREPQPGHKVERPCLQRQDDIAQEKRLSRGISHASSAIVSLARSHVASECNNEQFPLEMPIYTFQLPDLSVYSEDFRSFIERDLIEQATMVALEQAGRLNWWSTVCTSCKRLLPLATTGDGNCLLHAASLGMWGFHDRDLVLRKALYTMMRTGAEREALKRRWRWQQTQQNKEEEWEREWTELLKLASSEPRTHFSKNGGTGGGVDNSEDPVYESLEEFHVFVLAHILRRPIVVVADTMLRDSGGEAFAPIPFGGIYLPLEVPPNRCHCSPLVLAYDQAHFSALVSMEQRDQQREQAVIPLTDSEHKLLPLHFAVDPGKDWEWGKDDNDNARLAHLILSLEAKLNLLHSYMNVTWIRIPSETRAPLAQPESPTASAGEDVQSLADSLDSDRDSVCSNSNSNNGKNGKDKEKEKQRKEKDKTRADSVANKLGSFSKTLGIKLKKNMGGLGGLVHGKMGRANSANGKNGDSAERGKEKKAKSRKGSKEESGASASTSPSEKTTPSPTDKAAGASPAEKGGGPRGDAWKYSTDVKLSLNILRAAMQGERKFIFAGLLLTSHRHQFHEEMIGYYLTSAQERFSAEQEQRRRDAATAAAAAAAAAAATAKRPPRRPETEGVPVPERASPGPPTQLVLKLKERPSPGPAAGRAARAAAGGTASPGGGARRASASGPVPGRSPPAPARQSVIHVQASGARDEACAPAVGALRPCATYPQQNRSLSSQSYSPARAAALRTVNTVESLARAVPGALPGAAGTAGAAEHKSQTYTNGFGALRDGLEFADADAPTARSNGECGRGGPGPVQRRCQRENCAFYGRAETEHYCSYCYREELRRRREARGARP
# In short: as §1
# UniProt Q9P2H5 = target: T3, UniProt Q9P2H5
# T3 sequence (whole entry): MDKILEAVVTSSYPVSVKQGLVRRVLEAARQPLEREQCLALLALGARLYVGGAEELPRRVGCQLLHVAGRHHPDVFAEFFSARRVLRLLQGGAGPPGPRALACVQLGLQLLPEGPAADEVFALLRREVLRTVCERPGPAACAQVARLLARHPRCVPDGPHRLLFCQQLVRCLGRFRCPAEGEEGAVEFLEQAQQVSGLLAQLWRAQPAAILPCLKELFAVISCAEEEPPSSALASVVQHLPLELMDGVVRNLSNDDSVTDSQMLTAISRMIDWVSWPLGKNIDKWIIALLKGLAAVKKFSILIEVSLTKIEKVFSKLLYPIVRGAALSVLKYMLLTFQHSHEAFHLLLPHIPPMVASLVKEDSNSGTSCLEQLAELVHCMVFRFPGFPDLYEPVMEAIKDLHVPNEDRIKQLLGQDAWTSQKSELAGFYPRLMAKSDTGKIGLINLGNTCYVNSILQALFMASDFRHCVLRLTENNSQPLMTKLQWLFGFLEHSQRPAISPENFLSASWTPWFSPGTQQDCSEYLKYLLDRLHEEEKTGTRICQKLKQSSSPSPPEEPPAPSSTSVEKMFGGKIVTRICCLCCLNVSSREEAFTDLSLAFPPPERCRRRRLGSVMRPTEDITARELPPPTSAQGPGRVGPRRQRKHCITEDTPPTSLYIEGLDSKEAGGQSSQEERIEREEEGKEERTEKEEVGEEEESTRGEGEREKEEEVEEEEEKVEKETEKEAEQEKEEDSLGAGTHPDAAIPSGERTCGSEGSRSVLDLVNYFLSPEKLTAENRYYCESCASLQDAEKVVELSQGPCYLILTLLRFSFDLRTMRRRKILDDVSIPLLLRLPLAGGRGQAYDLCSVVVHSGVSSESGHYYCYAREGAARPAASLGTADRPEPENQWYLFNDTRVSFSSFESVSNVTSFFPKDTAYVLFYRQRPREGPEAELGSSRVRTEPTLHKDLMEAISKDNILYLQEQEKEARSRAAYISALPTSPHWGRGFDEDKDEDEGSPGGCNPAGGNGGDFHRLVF
# In short: as §1
# UniProt Q9UGI0 = target: T4, UniProt Q9UGI0
# T4 sequence (whole entry): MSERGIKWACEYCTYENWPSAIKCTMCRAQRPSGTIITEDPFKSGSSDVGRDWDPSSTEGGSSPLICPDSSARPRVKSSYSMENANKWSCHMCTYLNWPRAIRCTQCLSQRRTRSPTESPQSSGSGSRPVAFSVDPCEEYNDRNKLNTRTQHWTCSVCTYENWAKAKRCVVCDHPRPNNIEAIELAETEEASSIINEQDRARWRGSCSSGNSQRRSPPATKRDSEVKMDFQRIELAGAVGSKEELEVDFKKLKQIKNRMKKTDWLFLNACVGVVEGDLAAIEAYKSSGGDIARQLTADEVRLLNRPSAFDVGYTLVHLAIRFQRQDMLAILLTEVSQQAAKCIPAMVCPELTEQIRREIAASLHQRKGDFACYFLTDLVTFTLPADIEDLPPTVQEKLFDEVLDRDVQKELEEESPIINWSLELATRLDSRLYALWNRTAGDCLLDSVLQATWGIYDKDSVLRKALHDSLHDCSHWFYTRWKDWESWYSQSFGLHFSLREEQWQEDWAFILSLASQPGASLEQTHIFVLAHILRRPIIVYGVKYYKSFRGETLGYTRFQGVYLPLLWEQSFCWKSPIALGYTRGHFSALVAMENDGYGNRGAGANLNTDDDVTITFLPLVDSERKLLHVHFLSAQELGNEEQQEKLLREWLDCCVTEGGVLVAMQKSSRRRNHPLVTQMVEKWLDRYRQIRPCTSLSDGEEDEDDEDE
# In short: as §1
# YOD1 = target: T5, YOD1 (UniProt Q5VVQ6)
# T5 sequence (whole entry): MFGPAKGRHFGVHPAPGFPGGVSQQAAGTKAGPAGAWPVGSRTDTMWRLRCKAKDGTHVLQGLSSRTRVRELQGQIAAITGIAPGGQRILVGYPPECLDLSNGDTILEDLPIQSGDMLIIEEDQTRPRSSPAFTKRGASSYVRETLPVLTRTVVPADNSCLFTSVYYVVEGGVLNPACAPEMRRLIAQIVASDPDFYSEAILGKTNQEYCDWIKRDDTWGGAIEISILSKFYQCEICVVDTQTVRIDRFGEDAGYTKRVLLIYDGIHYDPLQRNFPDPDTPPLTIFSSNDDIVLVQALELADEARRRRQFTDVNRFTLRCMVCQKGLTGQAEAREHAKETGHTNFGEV
# In short: as §1
structure (smiles),measurement,setting,value
O=C(CCl)Nc1cc(Cl)ccc1-n1cncn1,log2 ratio of Biotin-Ahx-Ub-VS probe labelling,USP9X,-1.04 (active)
same,log2 ratio of Biotin-Ahx-Ub-VS probe labelling,UniProt O00487,-0.13
same,log2 ratio of Biotin-Ahx-Ub-VS probe labelling,UniProt O00507,-1.06 (active)
same,log2 ratio of Biotin-Ahx-Ub-VS probe labelling,UniProt P51784,-0.871
same,log2 ratio of Biotin-Ahx-Ub-VS probe labelling,UniProt Q5T2D3,-0.95
same,log2 ratio of Biotin-Ahx-Ub-VS probe labelling,UniProt Q8TE49,-1.44 (active)
same,log2 ratio of Biotin-Ahx-Ub-VS probe labelling,UniProt Q9P2H5,-0.954
same,log2 ratio of Biotin-Ahx-Ub-VS probe labelling,UniProt Q9UGI0,-1.05 (active)
same,log2 ratio of Biotin-Ahx-Ub-VS probe labelling,YOD1,-1.12 (active)
